Hits are enriched below; roughly 19% of the tested compounds scored in any of these assays.
TDP1 cell noCPT – qHTS for Inhibitors of human tyrosyl-DNA phosphodiesterase 1 (TDP1): qHTS in cells in absence of CPT. DT40 Tdp1-/- hTDP1 cells, no CPT, ATP luminescence, 48 h. Potency, µM (series often up to 46.2 µM), for the others: at the top dose activity change, negative = growth inhibition, usual class: inhibitors. 420,000 tested, 15% active. AID 686978, 2013; also: potency is read from the fitted curve at half-maximal effect; nearly all actives have a fitted effect of over 55% in size
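Seeded 400 DT40-hTDP1 cells/well (vehicle DMSO, no 20 nM CPT); pinned compounds; ≥48 hr at 37 °C; CellTiter-Glo luminescence as viability measure.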
HT1080 IDH1KD tx – qHTS for induction of synthetic lethality in tumor cells producing 2HG: qHTS for the HT-1080-IDH1KD cell line; HT-1080 IDH1 knockdown viability, ATP luminescence, 48 h; Potency, µM (highest dose often 46.1 µM), for inactives: at the top dose activity, negative = toxicity, usual class: cytotoxic; 360,000 tested, 2% active; AID 686971, 2013;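 also: potency is read from the fitted curve at half-maximal effect; 0% = DMSO wells and -100% = cell-free medium wells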
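Cytotoxicity counter-line: IDH1KD HT-1080, 48 h, CellTiter-Glo. Curves classed by r2, magnitude and activity.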
DT40 TDP1 CPT – qHTS for Inhibitors of human tyrosyl-DNA phosphodiesterase 1 (TDP1): qHTS in cells in presence of CPT | chicken DT40 Tdp1-/-;hTDP1 cells + 20 nM CPT, ATP luminescence, 48 h | Potency, µM (titrated, usually from 46.2 µM), inactives show at the top dose activity change, negative = growth inhibition, hits mostly inhibitors | 420,000 tested, 12% active; also: potency is read from the fitted curve at half-maximal effect; nearly all actives have a fitted effect of over 55% in size
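Cell growth measured by CellTiter-Glo luminescence after a minimum 48 h, 37 C compound exposure with 20 nM CPT in Tdp1-knockout DT40 cells stably expressing hTDP1, seeded 400/well; qHTS titration format.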
HT1080-NT tox – qHTS for induction of synthetic lethality in tumor cells producing 2HG: qHTS for the HT-1080-NT fibrosarcoma cell line. HT-1080-NT fibrosarcoma viability, CellTiter-Glo ATP luminescence, 48 h. 360,000 tested, 1.6% active. AID 686970, 2013. Potency, µM (doses to about 46.1 µM), for inactives: at the top dose activity, negative = less viability, usual class: cytotoxic;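 also: NT is the 2HG producing partner of a matched IDH1 knockdown line; potency is read from the fitted curve at half-maximal effect; 0% = DMSO-treated cells and -100% = media-only wells without cells; nearly all actives have a fitted effect of over 55% in size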
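Luminescent CellTiter-Glo readout after 48 hours of compound exposure at 37 degrees C defined viability of HT-1080-NT cells. Activity was normalized to DMSO wells and cell-free media wells; concentration-response curves were fitted and assigned curve classes.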
IL-1B inflam inh – qHTS for Inhibitors of Inflammasome Signaling: IL-1-beta AlphaLISA Primary Screen; THP-1 LPS/ATP IL-1B secretion, AlphaLISA, 16 h; active compounds read low; activity change, % at 57.5 µM; 360,000 tested, 4.7% active; in the data active = activity change below about -50%; inconclusive = mostly about -30% to -49%
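THP-1 cells pretreated 1 hr with compounds (up to 57.5 uM final), then stimulated with LPS (250 ng/mL final) plus ATP (1.25 mM final); secreted IL-1B measured by AlphaLISA after 16 hr, decreased signal indicating inhibition.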
The depositor's hits bear a star; ? = inconclusive; . = not tested or not shown; [ ] = remark or other dose. Unless noted, calls follow the shape of the dose curve; as a rule, active = well fitted curve in the direction sought with a large enough effect; inconclusive = small, poorly fitted or top-dose-only effect, or another doubt; inactive = no such curve, though single readings can be large; an effect the other way counts as inactive or inconclusive. Unless noted, % is scaled to controls: 0 for no effect and ±100 for the full control effect.

SMILES | TDP1 cell noCPT | HT1080 IDH1KD tx | DT40 TDP1 CPT | HT1080-NT tox | IL-1B inflam inh
O=C(NCC(=O)N1CCCCC1)c1ccc2ccccc2c1 | 0% | 19% | 10% | 14% | ?
CNCc1ccccc1Sc1ccc(O)c(O)c1 | 4.1µM* | ? | 2.6µM* | -11% | -125*
COc1ccccc1N1CCN(C(=O)c2ccncc2)CC1 | ? | 1% | -9% | 12% | 16
COc1cnc(-c2ccccn2)nc1Sc1ccc(F)cc1 | 0.52µM* | -25% | 0.58µM* | 21µM* | 1
CCc1ccccc1N(CC(=O)NCc1ccco1)C(=O)CCC(=O)Nc1nccs1 | -28% | 1% | -26% | 2% | -21
CC(NCC(=O)Nc1cc(S(=O)(=O)N2CCOCC2)ccc1Cl)c1ccc(Cl)cc1Cl (configuration not stated) | 23µM* | -30% | ? | -3% | -52*
CCc1nc2c(OCc3ccc4c(c3)OCO4)cccn2c1N(C=O)Cc1ccc(OC)cc1 | ? | -4% | ? | ? | -6
CCOCCCNC(=O)CCC(=O)NNc1nc2ccccc2c2nc(-c3ccccc3)nn12 | 12µM* | 15% | ? | 7% | 30
N/N=C(\c1ccccc1)C12CN3CN(CN(C3)C1)C2 | -30% | 11% | ? | 16% | -1
Cc1ccc(C)c(NC(=O)N2CCC(N3CCN(Cc4ccc(F)cc4)C(=O)C3=O)CC2)c1 | 0% | . | -22% | . | .
COc1cc(S(=O)(=O)N2CCOCC2)ccc1NC(=O)c1cc2c(s1)CCC2 | 26µM* | -10% | 16µM* | -12% | ?
C#CCOc1ccc(/C=C2/C(=O)ON=C2C)cc1Cl | 18µM* | -11% | ? | -2% | -14
CC(=O)N(Cc1cccnc1)c1cccc(-c2nc3ccccc3s2)c1 | ? | -21% | ? | -29% | -62*
O=[N+]([O-])c1ccc(Sc2ccncn2)c([N+](=O)[O-])c1 | 0.65µM* | 15µM* | 1µM* | 18µM* | -80*
COc1ccc2cnn(-c3ccccc3)c(=O)c2c1OC | ? | 10% | ? | 16% | -18
CCOC(=O)CN1C(=O)C(CC)Oc2ccc(Cl)cc21 (configuration not stated) | -10% | -11% | -18% | -1% | -13
COc1cc(C(C)=O)ccc1OCC(=O)Nc1ccccc1N1CCCC1 | ? | -10% | ? | -19% | -21
CCCOc1ccc(-c2nonc2NC(=O)c2oc3ccc(Cl)cc3c2C)cc1OCCC | 7.3µM* | . | ? | . | .
COc1ccc(-c2cnnc(N/N=C/c3ccc(O)c(OC)c3)n2)cc1 | 5.2µM* | 5.2µM* | 5.2µM* | ? | -27
Cc1cccc(NC(=O)c2nc[nH]c2C(=O)NC2CCN(C(=O)OC(C)(C)C)CC2)c1 | 8% | 0% | 4% | 7% | 7
Cc1ccc2nc(SCC(=O)Nc3ccc(C(N)=O)cc3)[nH]c2c1 | -26% | 17% | 8% | 25% | -6
O=C(Nc1ccc(N2CCN(C(=O)c3cccs3)CC2)c(Cl)c1)c1cccnc1 | ? | -28% | ? | -20% | -79*
COc1cc2c(cc1OC)C1=NC(=O)CN1C(SCc1ccccc1C)=N2 | 10µM* | 0% | 10µM* | 4% | -4
COc1ccc(NC(=O)CN(C)C(=O)c2ccc(C)c(S(=O)(=O)N3CCCCC3)c2)cc1 | ? | -1% | -13% | 0% | 2
CC(C)Oc1ccc(CNC(=O)Cn2ncn3nc(-c4cccs4)cc3c2=O)cc1 | -29% | . | -29% | . | .
SMILES | TDP1 cell noCPT | HT1080 IDH1KD tx | DT40 TDP1 CPT | HT1080-NT tox | IL-1B inflam inh
CCC1OC23CCCCC2C(C#N)(C(=N)O3)C1(C#N)C#N (configuration not stated) | 13µM* | 13% | ? | -2% | -5
CCN(CC)S(=O)(=O)c1ccc(OC)c(NC(=O)C2CC(=O)N(c3ccc4c(c3)OCCO4)C2)c1 (configuration not stated) | -28% | 7% | -11% | 1% | -7
CCOCCCNC(=O)C(c1ccccc1)N(Cc1cccs1)C(=O)c1ccccc1O (configuration not stated) | ? | -11% | -12% | -11% | 0
CC1Sc2ccc(C(=O)NCc3ccccn3)cc2NC1=O (configuration not stated) | 0.65µM* | . | 0.82µM* | . | 8
O=C(NCCc1ccccc1)c1nc2nc(-c3cccs3)cc(C(F)(F)F)n2n1 | 29µM* | -10% | 21µM* | -6% | 0
COc1ccc(CCNC(=O)C2CCCN(c3nc4c(C)cc(C)cc4s3)C2)cc1OC (configuration not stated) | 13µM* | . | 21µM* | . | .
CCN1CCN(CC(=O)Nc2ccc(N(C)C)cc2)CC1 | -12% | 10% | 5% | 14% | -5
Cc1ccc(CN2CCC[C@]3(N[C@H](c4ccc(C)cc4)[C@@H]4C(=O)N(Cc5ccccc5)C(=O)[C@@H]43)C2=O)cc1 | ? | 0% | ? | -1% | -2
CCn1c(SCc2ccc(OC)c(F)c2)nc2ccccc2c1=O | -70% | -14% | ? | ? | -15
COc1ccc(CCNC(=O)CN2CCN(Cc3ccc(F)cc3)C2=O)cc1OC | ? | 7% | ? | 15% | -4
CC(C)c1ccc(NC(=O)CN2C(=O)COc3ccc(S(=O)(=O)N4CCCCC4)cc32)cc1 | 23µM* | . | ? | . | .
CC1C/C(=N\Nc2ccc(S(N)(=O)=O)cc2[N+](=O)[O-])CC(C)(C)C1 (configuration not stated) | ? | ? | ? | ? | -79*
CCOC(=O)c1ccccc1NC(=O)c1c(-c2ccccc2)noc1C | 4.6µM* | . | 9.2µM* | . | .
COc1ccccc1N1CCN(Cc2cc(=O)c(OCC(=O)NC(C)C)co2)CC1 | ? | 9% | ? | 9% | 40
CCN(C(=O)c1nn(C)c2c1CSc1ccccc1-2)c1cccc(C)c1 | 21µM* | . | 12µM* | . | .
CC(C)CC1Nc2ncnc(N3CCOCC3)c2N(Cc2ccc(Br)cc2)C1=O (configuration not stated) | ? | 0% | ? | 9% | 10
CCOc1ccc(Cl)cc1-c1cc(C(=O)Nc2ccc(OC)cc2OC)[nH]n1 | 18µM* | 4% | ? | -2% | -1

Source: PubChem
